The structures appear in SMILES notation. The panel holds about 83,000 compounds, 20% with a hit somewhere; the sample as a whole holds those more often.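 Values shown are percent growth following 48 h exposure of cells in 96-well plates to a single concentration of compound; below 10 was considered active.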 Values without a mark were called inactive. Activity calls are given as the source filed them.

The test system of the experiment is NCI-H322M lung. The experiment can be described thus: NCI-60 one-dose screen, 48 h (100 = growth as untreated, 0 = no growth, -100 = all killed). Conditions: 10 µM unless noted. Here is the method:
Growth inhibition of the NCI-H322M human Non-Small Cell Lung tumor cell line is measured as a screen for anti-cancer activity. Cells are grown in 96 well plates and exposed to the test compound for 48 hours. Compounds are tested at a single concentration, which is 10^-5 M for most compounds. The reported endpoint is percent growth (GI% or GIPRCNT), where numbers from 0 - 100% represent growth inhibition, and numbers from -100% - 0 represent cell death. For example, a value of 40 represents 60% growth inhibition. A value of 0 means no net growth occurred over the course of the experiment. A value of -40 indicates 40% of cells at the beginning of the experiment died by the end of the experiment. A value of -100 means all cells are dead at the end of the experiment.
NCI-60 Human Tumor Cell Lines Screen was performed using the standard one-dose NCI protocol, which is described in more detail at https://dtp.cancer.gov/discovery_development/nci-60/default.htm.
Compounds with GIPRCNT values below 10 were considered active. Activity score was based on GIPRCNT using the following formula: […]
Score is 0 for GIPRCNT values of 100 or above, 50 for GIPRCNT values of 0, and 100 for GIPRCNT values of -100.
As for `O=Cc1[nH]c(Sc2ccccc2)c2ccccc12`, the growth was 91.7%.

As for `CCOc1ccc(C2N(c3cc(OC)c(OC)c(OC)c3)C(=O)C2(F)F)cc1` (stereo not given), the growth is 67.2%.

In the case of `CC1CCCN(CCCCCOc2ccc3oc4ccc(Cl)cc4c(=O)c3c2)C1` (stereo not given), the growth is 84.4%.

Turning to `Cc1nc(C)c(C)nc1C`, the growth is 103%.

Regarding `CCCCCCCc1n(Cc2ccc3ccccc3c2)c2ccccc2[n+]1Cc1ccc2ccccc2c1`, the growth was -86% (active).

As to `Nc1ccccc1NS(=O)(=O)c1ccc(Cl)cc1`, the growth is 81.9%.

Consider `CCOC(=O)C(=Cc1c(-c2ccccc2)[nH]c2ccccc12)C(=O)OCC`, for which the growth was 81.3%.

Turning to `N#Cc1c(-c2ccc(F)cc2)nc(N=Nc2c(O)[nH]c3ccccc23)nc1N1CCOCC1`, the growth was 61.4%.

As to `C=C1C(=O)O[C@H]2[C@H]1CC/C(COC(=O)CCCCCCC(=O)OC/C1=C/CC[C@@]3(C)O[C@H]3[C@H]3OC(=O)C(=C)[C@@H]3CC1)=C\CC[C@@]1(C)O[C@@H]21`, the growth is 99.5%.

In the case of `CC(C)(C)c1ccc(O)c(Cc2cc(C(C)(C)C)ccc2O)c1`, the growth is 102%.

In the case of `COc1cc2cc(c1Cl)N(C)C(=O)C[C@H](OC(=O)[C@H](C)N(C)C(=O)CCS)C[C@]1(C)O[C@H]1[C@H](C)[C@@H]1C[C@@](O)(NC(=O)O1)[C@H](OC)/C=C/C=C(\C)C2`, the growth is 42.8%.

On to `COc1cc(-c2csc(NC(=O)Nc3ccc(C(F)(F)F)cc3)n2)cc(OC)c1OC`, for which the growth is 33.5%.

On to `CCCn1c2cc(OCc3cn(-c4ccc(Cl)cc4)nn3)ccc2c2ccnc(C)c21`, for which the growth is 73%.

Consider `c1cc(CNC23CC4CC(CC(C4)C2)C3)cc(C[N+](Cc2cccc(CNC34CC5CC(CC(C5)C3)C4)c2)(Cc2cccc(CNC34CC5CC(CC(C5)C3)C4)c2)Cc2cccc(CNC34CC5CC(CC(C5)C3)C4)c2)c1` (stereo not given), for which the growth was 37.1% [42 µM].

With `CSc1nc(-c2ccc(F)cc2)c(C#N)c(N2CCOCC2)n1`, the growth is 92.6%.

Turning to `C#C[C@@]1(O)[C@@H](CO)O[C@@H](n2cnc3c(-c4ccccc4)ncnc32)[C@@H]1O`, the growth was 104%.

As to `COc1ccc(-c2cn(-c3ccc(Cl)cc3)c(=S)[nH]2)cc1OC`, the growth was 57.4%.

With `C#C[C@@]1(O)[C@@H](CO)O[C@@H](n2cc(Br)c3c(N)ncnc32)[C@@H]1O`, the growth is 1.46% (active).

Consider `COc1ccc2[nH]c(-c3ccccc3)c(C=C(C#N)C#N)c2c1`, for which the growth was 59.1%.

As to `Cc1ccc(SC2c3ccc(C)cc3Oc3nc(N)c(C#N)c(N)c32)cc1` (stereo not given), the growth is 104%.

Consider `C=C(C)[C@@H]1CC[C@]2(C(=O)N=C=S)CC[C@]3(C)[C@H](CC[C@@H]4[C@@]5(C)CCC(=O)C(C)(C)[C@@H]5CC[C@]43C)[C@@H]12`, for which the growth was 42.8%.

On to `CCCCc1nc(Cl)c(C2CC(c3ccc(Cl)cc3)=NN2c2cc(Cl)cc(Cl)c2)[nH]1` (stereo not given), for which the growth is 70.6%.

Consider `N#C/C(=C/c1ccc(O)c([N+](=O)[O-])c1)c1nc(-c2ccc([N+](=O)[O-])cc2)cs1`, for which the growth was 52.8%.

For the compound `COc1ccc(-c2cc(-c3nnc(SCC(=O)Nc4ccc(/C(C)=N\O)cc4)n3-c3ccccc3)c3cc(OC)ccc3n2)cc1`, the growth was 79%.

Take `Cc1cc(C)nc(NS(=O)(=O)c2ccc(Nc3ccc4c5c(n(CCCN(C)C)c(=O)c4c3)-c3ccccc3C5=O)cc2)n1`: the growth is 109%.

With `Nc1n[nH]c2cccc(C#Cc3cccc(NC(=O)c4cc(N5CCOCC5)cc(C(F)(F)F)c4)c3)c12`, the growth was 55.2%.

For the compound `COC(=O)/C=C1\SC(=Nc2ccc(F)cc2)N(CCc2c[nH]c3ccccc23)C1=O`, the growth was 101%.

For the compound `CC(C)NS(=O)(=O)c1cccc(-c2ccc3c4c(n(CCCN(C)C)c(=O)c3c2)-c2ccccc2C4=O)c1`, the growth is 104%.

For `COc1ccc(-c2cs/c(=N\N=C\c3ccc(O)cc3O)n2/N=C/c2ccc(O)cc2O)cc1`, the growth was 5.37% (active).

For `COc1ccc(/C=C(/C(=O)N2CCN(Cc3ccccc3)CC2)c2cc(OC)c(OC)c(OC)c2)cc1O`, the growth is 91.2%.

In the case of `COc1cc(C(=O)Nc2cc(O)c(C/C=C(\C)CCC=C(C)C)c(O)c2)cc2c1O[C@]1(C)CC[C@@H](O)C(C)(C)[C@H]1C2`, the growth is 48.2%.

Turning to `NS(=O)(=O)c1ccc(C2C3=C(CCCC3=O)OC3=C2C(=O)c2ccccc2C3=O)cc1` (stereo not given), the growth is 6.58% (active).

Consider `COc1cccc2c1-c1ccccc1C2=O`, for which the growth is 44.5%.

On to `COC(=O)c1ccc2c(c1)NC(=O)[C@@H]1CCCN21`, for which the growth was 99.3%.

Consider `CCCCn1c(=O)c(/C=C/C(=O)/C=C/c2ccc(O)c(OC)c2)cc2ccc(Cl)cc21`, for which the growth is 50.6%.

Take `CCCCN(CCCC)CC(CN(CC)CC)OC(=O)Nc1ccccc1` (stereo not given): the growth was 85%.

Regarding `O=C1[C@@H](OS(=O)(=O)CC(F)(F)F)[C@H](c2ccc(F)cn2)N1c1cc2c3ccccc3ccc2c2ccccc12`, the growth is 104%.

With `CC(C)(C)c1ccc2oc(=O)n(SC(Cl)(Cl)Cl)c2c1`, the growth was 106%.

Regarding `O=C(Nc1ccc(S(=O)(=O)NC2CCCCCC2)cc1)C(c1ccccc1)S(=O)(=O)c1ccc(F)cc1` (stereo not given), the growth was 17.1%.

On to `CN(C)C(CNc1oc(-c2cccc3ccccc23)nc1C#N)c1ccco1` (stereo not given), for which the growth is 99.9%.

Source of the values: PubChem BioAssay (NCI).
